# Values joined by “and” are separate entries in the source; they are usually repeats but may differ in a detail not shown here. Equal values may be shown once. Where a name gives a salt, the structure may show the parent alone. Out of some 5,800 compounds screened, about 620 (11%) showed activity. What follows is part of a selection rich in actives, with near analogues and random picks from the rest. Values without a mark were called inactive.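 Rule for the calls: active = score above a cut-off or among the top three wells of a plate; in these data no inactive exceeds 0.85.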
# Test system: primary human hepatic stellate cells (donor 1)
# Test: scaled lipid accumulation score (0 = DMSO-like, 1 = nortriptyline-like); higher = stronger HSC inactivation (lipid re-accumulation), active = hit call of the paper
# Conditions: 48 h
# [1] = library stock concentration: 1 mM
# [2] = library stock concentration: 3.33 mM
# [3] = library stock concentration: 10 mM
# [4] = library stock concentration: 80 uM
# [5] = library stock concentration: 400 uM
# [6] = library stock concentration: 2 mM
compound,measurement,setting,value
CCCCCCC(C)(C)c1ccc([C@@H]2C[C@H](O)CC[C@H]2CCCO)c(O)c1,scaled lipid accumulation score,[1],0.004
CN/C(=N\S(=O)(=O)c1ccc(Cl)cc1)N1C[C@H](c2ccccc2)C(c2ccc(Cl)cc2)=N1,scaled lipid accumulation score,[1],≤ 0
COC[C@H]1OC(=O)c2coc3c2[C@@]1(C)C1=C(C3=O)[C@@H]2CCC(=O)[C@@]2(C)C[C@H]1OC(C)=O [Wortmannin],scaled lipid accumulation score,[2],≤ 0
same,scaled lipid accumulation score,[3],≤ 0
CCOC(=O)c1ncn2c1CN(C)C(=O)c1cc(N=[N+]=[N-])ccc1-2,scaled lipid accumulation score,[3],≤ -0.001
CC1=CCCC2C1(C)CCC(C)C2(C)CC/C(C)=C/Cn1c[n+](C)c2c(N)ncnc21 (centres undefined) [Agelasine (stereochemistry of diterpene unknown)],scaled lipid accumulation score,[3],0.317
COc1ccc(N(C(=O)Oc2c(C)cccc2C)c2ccnc(Nc3ccc(N4CCN(C)CC4)cc3)n2)c(OC)c1,scaled lipid accumulation score,[4],0.038
same,scaled lipid accumulation score,[5],0.193
same,scaled lipid accumulation score,[6],≤ 0
same,scaled lipid accumulation score,[2],0.656
same,scaled lipid accumulation score,[3],0.815 and 0.679
COc1ccc(-n2nc(C(F)(F)F)cc2-c2ccc(Cl)cc2)cc1,scaled lipid accumulation score,[3],0.006
COc1ccc(/C=C/C(=O)CC(=O)/C=C/c2ccc(OC)c(OC)c2)cc1OC [Dimethoxycurcumin],scaled lipid accumulation score,[1],≤ 0
CCCCC/C=C\C/C=C\C/C=C\C/C=C\CCCC(=O)NC[C@@H](C)O [R-2 Methanandamide],scaled lipid accumulation score,[1],≤ 0
COC[C@@H]([C@H](O)[C@H](O)C(=O)NCC[C@H](C)c1nc(/C=C/C[C@@H]2O[C@]3(C[C@@H](O)[C@@H]2C)O[C@H]([C@H](C[C@H](O)[C@H](C)[C@H](O)[C@H](C)/C=C(C)/C(C)=C/C=C/C(C)=C\C#N)OC)[C@H](OP(=O)(O)O)C3(C)C)co1)N(C)C [Calyculin A],scaled lipid accumulation score,library stock concentration: 500 uM,0.228
C=C1[C@@H](C)[C@H]2[C@H](Cc3ccccc3)NC(=O)[C@]23OC(=O)/C=C/[C@H](O)CCC[C@@H](C)C/C=C/[C@H]3[C@@H]1O [Cytochalasin B],scaled lipid accumulation score,library stock concentration: 10.4 mM,0.806
C=C1[C@@H](C)[C@H]2[C@H](Cc3ccccc3)NC(=O)C23[C@H](OC(C)=O)/C=C/[C@](C)(O)C(=O)[C@@H](C)C/C=C/[C@H]3[C@@H]1O (some centres undefined) [Cytochalasin D],scaled lipid accumulation score,library stock concentration: 9.9 mM,0.918 (active)
CC[C@@H](C)C(=O)O[C@H]1[C@H](O)[C@H]2[C@@H](CN3C[C@@H](C)CC[C@H]3[C@@]2(C)O)[C@@H]2C[C@]34O[C@]5(O)[C@@H](OC(=O)[C@](C)(O)[C@@H](C)O)CC[C@@]3(C)[C@@H]5[C@@H](OC(C)=O)[C@@H](OC(C)=O)[C@H]4[C@@]21O (stereo in doubt) [Protoveratrine b],scaled lipid accumulation score,[3],≤ 0
COc1ccc2c(c[n+](C)c3c4cc5c(cc4ccc23)OCO5)c1OC.Cl [Chelerythrine chloride],scaled lipid accumulation score,[6],1.1 (active)
COc1ccc2c(c[n+](C)c3c4cc5c(cc4ccc23)OCO5)c1OC [Chelerythrine Chloride],scaled lipid accumulation score,[2],0.656
COc1ccc2c(c[n+](C)c3c4cc5c(cc4ccc23)OCO5)c1OC [Chelerythrine chloride],scaled lipid accumulation score,[4],≤ -0.016
same,scaled lipid accumulation score,[5],≤ -0.016
same,scaled lipid accumulation score,[3],0.308 and 0.167
"COc1ccc2c(c1OC)CN1CCc3cc4c(cc3C1C2)OCO4 (centres undefined) [(d,l)-Tetrahydroberberine]",scaled lipid accumulation score,,≤ 0
CCCCC/C=C\C/C=C\C/C=C\C/C=C\CCC(C)C(=O)NCCF (centres undefined),scaled lipid accumulation score,[1],0.05
C/C=C1/C[N+]2(C)CCC34C(=C(C=O)[C@H]1C[C@@H]32)Nc1ccccc14 (some centres undefined) [Fluorocurarine chloride],scaled lipid accumulation score,,≤ 0
CC(C)C1CNC(C(=O)O)C1CC(=O)O (centres undefined) [Dihydrokainic acid],scaled lipid accumulation score,[3],0.08
CCCCC/C=C\C[C@@H](/C=C/C=C\C/C=C\CCCC(=O)O)OO,scaled lipid accumulation score,library stock concentration: 100 uM,≤ -0.021
"Cc1cc(C)cc(C(=O)OC2C[C@H]3CC[C@@H](C2)N3C)c1 (some centres undefined) [Tropanyl-3,5-dimethylbenzoate]",scaled lipid accumulation score,[3],0.57
CN1C2CCC1CC(OC(=O)c1cc(Cl)cc(Cl)c1)C2 (centres undefined),scaled lipid accumulation score,[3],1.04 (active)
"CN1[C@@H]2CC[C@H]1C[C@@H](OC(=O)c1cc(Cl)cc(Cl)c1)C2 [3-Tropanyl-3,5-dichlorobenzoate]",scaled lipid accumulation score,[3],0.646
C=C(C)[C@H]1O[C@H]2CC[C@@]3(C)[C@@](O)(CC[C@H]4[C@@H]5OC(C)(C)[C@H]6C[C@@H]7C(=C)Cc8c(Cl)cc9[nH]c(c5c9c8[C@@]76O)[C@@]43C)[C@@]23O[C@H]3[C@H]1O [Penitrem A],scaled lipid accumulation score,library stock concentration: 7.9 mM,≤ -0.021
O=c1[nH]c2ccccc2n1CCCN1CCC(n2c(=O)[nH]c3cc(Cl)ccc32)CC1 [Domperidone],scaled lipid accumulation score,,0.362
same,scaled lipid accumulation score,[2],0.062
same,scaled lipid accumulation score,library stock concentration: 4.7 mM,0.135 and 0.071
O=c1[nH]c2ccccc2n1C1CCN(Cc2ccc(-c3[nH]c4cc5ncnc5cc4nc3-c3ccccc3)cc2)CC1 [Sigma A6730],scaled lipid accumulation score,[4],≤ 0
same,scaled lipid accumulation score,[5],≤ 0
same,scaled lipid accumulation score,[6],0.055
same,scaled lipid accumulation score,[3],0.683
O=C(CCCN1CCC(n2c(=O)[nH]c3ccccc32)CC1)c1ccc(F)cc1 [Benperidol],scaled lipid accumulation score,,0.202
O=c1[nH]c2ccccc2n1C1CCN(CCCC(c2ccc(F)cc2)c2ccc(F)cc2)CC1 [Pimozide] [listing 1 of 3 here],scaled lipid accumulation score,,0.242
same,scaled lipid accumulation score,[3],0.021
O=c1[nH]c2ccccc2n1C1CCN(CCCC(c2ccc(F)cc2)c2ccc(F)cc2)CC1 [Pimozide] [listing 2 of 3 here],scaled lipid accumulation score,[3],1.15 (active)
O=c1[nH]c2ccccc2n1C1CCN(CCCC(c2ccc(F)cc2)c2ccc(F)cc2)CC1 [Pimozide] [listing 3 of 3 here],scaled lipid accumulation score,[3],1.21 (active)
c1cc(N2CCNCC2)c2cc[nH]c2c1 [4-(1-piperazinyl)-1H-Indole (hydrochloride)],scaled lipid accumulation score,[1],≤ 0
CNCCCCCCN(C)N(O)N=O,scaled lipid accumulation score,[1],0.005
OC1CCCCC1N1CCC(c2ccccc2)CC1 (centres undefined) [Vesamicol hydrochloride],scaled lipid accumulation score,library stock concentration: 6.8 mM,≤ 0
same,scaled lipid accumulation score,[3],≤ -0.027
OC1CCCCC1N1CCC(c2ccccc2)CC1 (centres undefined),scaled lipid accumulation score,[3],≤ 0

# Reference: the supplement of paper PMC9135407
